Experimental findings from PubChem BioAssay are described below.

For part of these data: Potency and affinity values are given separately. Active and inactive are the calls of the source. Unless noted, how the calls were made is not given here.

Experiment [1] concerns the target Alpha-bungarotoxin (Bungarus multicinctus) (UniProt P60615). The experiment in a line: alpha-bungarotoxin binders on microarray, profiling panel, artefact control for SMM control protein annotation, biochemical, small-molecule microarray, Alexa647 label, 635/667 nm fluorescence (AID 1117). Particulars: alpha-BTX-A647 binding fluorescence, higher = more signal.
The test system of experiment [2] is XIP peptide (Xip251-270) binding. The experiment in a line: small-molecule binders of XIP peptide, primary screen, biochemical, small-molecule microarray, fluorescence 635/667 nm, 0.1 µg/mL protein (AID 1182). The conditions noted are these: fluorescent protein binding, 635 nm, higher = more signal, called active from +8 up or from −8 down.
The test system of the next experiment is XIP peptide (Xip251-270). Kind of experiment: small-molecule binders of XIP peptide, primary screen, biochemical, small-molecule microarray, fluorescence 635/667 nm, 0.5 µg/mL protein (AID 1183). The conditions noted are these: small-molecule microarray binding, fluorescence 635 nm; higher = more signal.
The nature of experiment [3]: Plasmodium falciparum growth inhibition, primary screen, strain 3D7, DAPI fluorescence, 100 nL (AID 1184).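 Further: parasites grown inside human red blood cells in medium with human serum.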 Particulars: P. falciparum 3D7 growth, 3 d, higher = more signal.
Experiment [4] deals with Homeobox protein Hox-A13 (Mus musculus) (UniProt Q62424). The experiment in a line: inhibitors of HoxA13-DNA binding, primary screen, biochemical, fluorescence polarization, labeled oligonucleotide (AID 1185). The conditions noted are these: 15 min, higher = more signal, called active from +8 up or from −8 down.
Experiment [5] can be described thus: inhibitors of hydroxyurea-induced Chk1 phosphorylation, primary screen, imaging, HeLa, phospho-Chk1 antibody, percent positive cells (AID 1186). The conditions noted are these: hydroxyurea-induced phospho-Chk1 immunofluorescence imaging, higher = more signal.
Experiment [6] can be described thus: inhibitors of hydroxyurea-induced Chk1 phosphorylation, primary screen, imaging, HeLa, phospho-Chk1 nuclear intensity (AID 1187). Particulars: hydroxyurea-induced phospho-Chk1 immunofluorescence imaging, higher = more signal.
Experiment [7] can be described thus: P. aeruginosa biofilm formation inhibitors, primary screen, PAO1 strain, BacTiter-Glo luminescence, LB-PBS (AID 1144). Particulars: 12 h, higher = more signal.
Experiment [8] can be described thus: P. aeruginosa biofilm formation inhibitors, primary screen, strain PAO1, LB-PBS medium, absorbance 600 nm (AID 1176). Particulars: P. aeruginosa PAO1 growth/biofilm, A600, 12 h; higher = more signal.
Experiment [9] can be described thus: HeLa cell cytotoxicity, dose response, cytotoxicity control, ATP luminescence, cherry-pick samples (AID 687004;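 active means a fitted half-maximal concentration no higher than twice the top valid tested dose, with signal falling as cells die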;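 further: 0% = neutral control median and -100% = staurosporine 10 µM control median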). Particulars: HeLa viability, ATP luminescence (CellTiter-Glo), 48 h; series mostly up to 26 µM. Background: Cellular ATP, detected with luciferase, serves as a proxy for viable cell number.

Sequence of Alpha-bungarotoxin (Bungarus multicinctus) (P60615 whole entry, looked up): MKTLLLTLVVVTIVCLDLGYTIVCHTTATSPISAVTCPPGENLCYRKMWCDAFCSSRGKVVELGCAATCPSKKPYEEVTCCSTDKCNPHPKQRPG
Sequence of Homeobox protein Hox-A13 (Mus musculus) (Q62424 whole entry, looked up): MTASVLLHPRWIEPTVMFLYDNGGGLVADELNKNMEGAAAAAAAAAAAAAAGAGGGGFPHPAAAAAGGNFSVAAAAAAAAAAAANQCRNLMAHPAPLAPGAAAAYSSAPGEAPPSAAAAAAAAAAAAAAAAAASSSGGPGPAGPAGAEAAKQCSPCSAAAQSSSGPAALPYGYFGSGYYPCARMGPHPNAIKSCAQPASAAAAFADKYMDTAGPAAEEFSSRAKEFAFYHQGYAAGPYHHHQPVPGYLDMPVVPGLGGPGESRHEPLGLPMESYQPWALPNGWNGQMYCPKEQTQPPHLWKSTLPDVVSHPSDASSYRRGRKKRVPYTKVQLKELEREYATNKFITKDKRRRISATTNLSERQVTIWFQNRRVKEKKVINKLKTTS

In the case of `C=CCNC(=O)[C@H]1[C@@H]2C(=O)O[C@@H](c3ccccc3)[C@@H](c3ccccc3)N2[C@@H](c2ccc(OCCO)cc2)[C@]12C(=O)Nc1ccc(C#CCCO)cc12`, the composite z-score is 1.9 in experiment [1], 0.331 (inactive) in experiment [2] and 0.81 in the experiment on XIP peptide (Xip251-270). Also, the z-score in experiment [3] was -0.739; in [4], -3.71 (inactive); in [5] it was -0.229 (inactive); in [6], -0.205 (inactive).
With `CCCCCN1CC=CC23O[C@@H]4/C=C\CCC(C)OC(=O)C4[C@H]2C(=O)N(CCO)[C@@H]3C1=O` (stereo partly drawn), the composite z-score is -1.7 in [1], 0.642 (inactive) in [2] and -0.927 with XIP peptide (Xip251-270). The z-score in experiment [3] was -1.41; in experiment [4], -3.89 (inactive); in [5], -0.174 (inactive); in [6], 0.125 (inactive).
With `C=CC[C@@]1(C(=O)NCc2ccccc2)N=C(c2ccc(OCCCO)cc2)O[C@@H]1c1ccccc1`, the composite z-score in experiment [1] was 1.1; in [2], 0.624 (inactive); in the experiment with XIP peptide (Xip251-270), 0.784. Further, the z-score is -2.24 in experiment [3], -6.13 (inactive) in [4], -0.762 (inactive) in experiment [5] and -0.974 (inactive) in experiment [6].
On to `C=C1C=C(Br)C2(OCCCO2)[C@H]2OC12` (stereo partly drawn), for which the z-score was -0.109 (inactive) in [7], -0.233 (inactive) in experiment [8], 1.19 in experiment [3] and -1.06 (inactive) in [4]. The composite z-score in experiment [2] was -0.584 (inactive); with XIP peptide (Xip251-270) it was -0.135.
Regarding `C[N+](C)(C)CCCC[C@@H]1NC(=O)[C@H]2C[C@@H](C(=O)NCCCCCN)[C@@H](c3cccc(OCCO)c3)N2C1=O`, the results for the composite z-score (in experiment [1]; in experiment [2]; in the experiment with XIP peptide (Xip251-270)) were 2.15, 0.713 (inactive) and 0.608, respectively. For the same compound, the z-score in experiment [3] was -1.09; in experiment [4] it was -2.19 (inactive); in experiment [5], 0.287 (inactive); in experiment [6] it was 0.7 (inactive).
With `C=CC[C@@H](OC(=O)Nc1ccc(SC)cc1)c1ccc(OCCO)cc1`, the composite z-score was -0.68 in experiment [1], 1.08 (inactive) in [2] and -0.689 in the experiment with XIP peptide (Xip251-270). For the same compound, the z-score in [3] is 0.246; in [4] it was -5.9 (inactive); in [5], -0.0622 (inactive); in experiment [6], 0.593 (inactive).
As for `O=C(NCC(F)(F)F)[C@@H]1c2ccccc2C(=O)N(C2Cc3ccccc3C2)[C@H]1c1ccc(CO)cc1`, the composite z-score in [1] was -1.22; in [2], -0.729 (inactive); with XIP peptide (Xip251-270) it was -1.33. Further, the z-score in experiment [3] was 0.824; in experiment [4], -1.6 (inactive); in experiment [5] it was -0.606 (inactive); in experiment [6], -0.842 (inactive).
Turning to `CO[C@H]1O[C@H](CO)[C@@H](OC(=O)Nc2ccccc2)[C@H](OC(=O)Nc2ccccc2-c2ccccc2)[C@@H]1OC(=O)Nc1ccccc1-c1ccccc1`, the composite z-score in [1] is 2.77; in experiment [2], 1.7 (inactive); with XIP peptide (Xip251-270), 0.868. Also, the z-score was -2.3 in experiment [3], -1.96 (inactive) in experiment [4], -0.515 (inactive) in [5] and -0.367 (inactive) in [6].
For `CC(C)C(CO)N1C(=O)[C@@H]2C3C(=O)OCCC/C=C\[C@H]3OC23C=CCN(C(C)C)C(=O)[C@@H]13` (stereo partly drawn), the composite z-score in experiment [1] is -1.61; in experiment [2], 0.528 (inactive); with XIP peptide (Xip251-270), -0.501. For the same compound, the z-score in [3] was 0.0709; in [4], -4.01 (inactive); in [5], -1.29 (inactive); in [6], -1.14 (inactive).
Regarding `COC(=O)C(CC#Cc1ccc2c(c1)[C@]1(C(=O)N2)[C@H](C(N)=O)[C@H]2C(=O)O[C@H](c3ccccc3)[C@H](c3ccccc3)N2[C@@H]1c1ccc(O)cc1)C(=O)OC`, the composite z-score was -0.243 in [1], 1.07 (inactive) in experiment [2] and -1.13 in the experiment on XIP peptide (Xip251-270). For the same compound, the z-score is -0.91 in experiment [3], -3.34 (inactive) in experiment [4], 0.16 (inactive) in experiment [5] and 0.819 (inactive) in experiment [6].
For `CC(C)C(=C=CC[C@H](O)c1ccc(OCCO)cc1)C[C@H](O)COCc1ccccc1`, the composite z-score in experiment [1] was 1.07; in experiment [2] it was 0.941 (inactive); with XIP peptide (Xip251-270), 0.0727. The z-score was -2.65 in experiment [3], -4.06 (inactive) in [4], -0.0011 (inactive) in experiment [5] and 0.313 (inactive) in [6].
For `COCCCN1C(=O)[C@@]2(Cc3ccccc31)c1ccccc1C(=O)N(Cc1ccccc1Cl)[C@H]2c1ccc(CO)cc1`, the composite z-score was -0.342 in experiment [1], -0.31 (inactive) in [2] and 0.107 in the experiment on XIP peptide (Xip251-270). Further, the z-score in experiment [3] is -0.7; in experiment [4], -0.759 (inactive); in experiment [5], -0.83 (inactive); in experiment [6], -0.981 (inactive).
As to `C=CCC(OC(C)=O)[C@@H]1[C@@H](N(Cc2cccc3ccccc23)C(=O)Cc2ccc(OC)cc2)c2cc(OCCCO)ccc2N1C(=O)Cc1ccc(OC)cc1` (stereo partly drawn), the composite z-score in [1] was 0.476; in experiment [2], -0.203 (inactive); in the experiment with XIP peptide (Xip251-270) it was -0.665. Besides, the z-score is -2.1 in [3], -2.18 (inactive) in [4], 0.162 (inactive) in [5] and 0.268 (inactive) in experiment [6].
For `COCCOC(=O)N1C(=O)[C@@]2(c3cc(C#CC4(O)CCCCCC4)ccc31)[C@H](c1ccc(O)cc1)N1[C@H](c3ccccc3)[C@H](c3ccccc3)OC(=O)[C@H]1[C@@H]2C(N)=O`, the composite z-score in experiment [1] was 1.97; in [2], 1.84 (inactive); in the experiment on XIP peptide (Xip251-270), 0.821. Also, the z-score in experiment [3] was -0.5; in experiment [4], -2.38 (inactive); in experiment [5], 0.178 (inactive); in [6], 0.0653 (inactive).
For the compound `CN(C)C(=O)c1ccc(-c2ccc([C@H]3[C@H]4CN(CCC(F)(F)F)CCCCN4[C@H]3CO)cc2)cc1`, the call in experiment [9] was inactive.
As to `C=CCNC(=O)CN(c1ccc(F)cc1)S(=O)(=O)c1ccc(OC)cc1`, the compound was called inactive in [9].
As to `COCCNC(=O)C[C@H]1CC[C@@H]2[C@H](COC[C@H](O)CN2S(=O)(=O)c2ccccc2C)O1`, in experiment [9], the compound was called inactive.
For the compound `O=C([C@@H]1[C@@H](CO)[C@@H]2Cn3c(cccc3=O)[C@@H]2N1CCC(F)(F)F)N1CCCCC1`, in [9], the compound was called inactive.
As to `CCOC(=O)CNC(=O)CSc1ncnc2c1cnn2-c1ccc(OC)cc1`, in experiment [9], the outcome was inactive.
On the same count and under the same terms, with `Cc1cccc(C)c1NC(=O)C(C)N1CCCC1` (stereo not drawn) the entry was “inactive”.
As to `C[C@@H]1CN([C@@H](C)CO)C(=O)c2cc(NC(=O)Nc3ccc4c(c3)OCO4)ccc2O[C@H]1CN(C)Cc1ccc(Oc2ccccc2)cc1`, in experiment [9], the result was inactive.
Turning to `Cc1ccc(N(C(=O)C2CCC(=O)N2)C2(C(=O)NC3CCCCC3)CCCCC2)cc1` (stereo not drawn), in experiment [9], the result was inactive.
Consider `COc1ccc(NC(=O)Nc2ccc3c(c2)C(=O)N([C@H](C)CO)C[C@H](C)[C@H](CN(C)C(=O)Cc2ccccc2)OCCCC[C@H](C)O3)cc1`, for which, in experiment [9], the call was inactive.
For `CCc1ccc(NC(=O)C2NC(=O)CC2c2ccccc2)cc1` (stereo not drawn), in experiment [9], the compound was called inactive.
Take `CCC(=O)N[C@@H]1C=C[C@H](CC(=O)NCC2CCCCC2)O[C@H]1CO`: the compound was called inactive in experiment [9].
With `Cc1noc(C)c1NC(=O)Nc1ccc2c(c1)C(=O)N([C@H](C)CO)C[C@@H](C)[C@H](CN(C)S(C)(=O)=O)OCCCC[C@@H](C)O2`, the compound was called inactive in [9].
Consider `C[C@@H]1CN([C@@H](C)CO)C(=O)CCCn2cc(nn2)CO[C@@H]1CN(C)C(=O)NC1CCCC1`, for which, in experiment [9], the compound was called inactive.
On the same count and under the same terms, with `C[C@@H]1CCCCO[C@@H](CN(C)Cc2ccncc2)[C@@H](C)CN([C@H](C)CO)C(=O)c2cc(NC(=O)c3ccncc3)ccc2O1` the entry was “inactive”.
On to `CNC[C@H]1Oc2ccc(NC(=O)Cc3cn(C)c4ccccc34)cc2CC(=O)N([C@@H](C)CO)C[C@H]1C`, for which, in [9], the result was inactive.
As for `C[C@@H]1CN([C@@H](C)CO)C(=O)c2cc(NC(=O)CCN3CCOCC3)ccc2O[C@@H]1CN(C)Cc1ccc(C(=O)O)cc1`, in experiment [9], the compound was called inactive.
In the case of `COc1ccccc1CNC(=O)C[C@@H]1C[C@H]2c3cc(NC(=O)Nc4ccccc4F)ccc3O[C@H]2[C@@H](CO)O1`, the compound was classed as inactive in [9].
For `COc1ccc(NC(=O)N(C)C[C@H]2OCCCC[C@@H](C)Oc3ccc(N(C)C)cc3C(=O)N([C@H](C)CO)C[C@H]2C)cc1`, the compound was classed as inactive in experiment [9].
Regarding `Cc1noc(C)c1S(=O)(=O)Nc1ccc2c(c1)C(=O)N([C@H](C)CO)C[C@H](C)[C@H](CN(C)Cc1ccncc1)O2`, the outcome in experiment [9] was inactive.
Consider `Cc1cc(C(=O)Nc2ccc3c(c2)C(=O)N(C)[C@@H]2CC[C@@H](CC(=O)N[C@@H](C)c4ccccc4)O[C@@H]2CO3)no1`, for which the result in experiment [9] was inactive.
The same measure, in the same setting: with `O=C(NC1CCCC1)N1CCCCN2[C@H](CO)[C@H](c3ccc(-c4cncnc4)cc3)[C@@H]2C1` the entry was “inactive”.
Same read-out and setting: in the case of `CCCNC(=O)N1C[C@@H]2[C@H](c3ccccc31)[C@H](CO)N2Cc1ccc(OC)cc1` it was “inactive”; in that of `CNC(=O)C[C@@H]1CC[C@@H]2[C@H](COC[C@H](O)CN2S(=O)(=O)c2cccc(Cl)c2)O1`, “inactive”; in that of `C[C@H](O)C#Cc1ccc([C@H]2[C@H](CO)N3CCCCN(CC4CCOCC4)C[C@@H]23)cc1`, “inactive”.
Still for that read-out and setting: in the case of `C[C@H]1CN([C@@H](C)CO)C(=O)CCCn2nncc2CO[C@@H]1CN(C)Cc1cccc(C(F)(F)F)c1` it was “inactive”; in that of `COCC(=O)Nc1ccc2c(c1)C(=O)N(C)C[C@@H](OC)[C@H](C)CN(Cc1ccccc1)[C@@H](C)CO2`, “inactive”.
